About 860 (78%) of roughly 1,100 compounds were called active. Roughly 19% stayed inconclusive and do not appear here. The call rests on the fitted dose curve; in most records, active means well fitted activation curve with a large enough effect; inconclusive means small, poorly fitted or top-dose-only effect; inactive means flat fitted curve, though single readings scatter. So high a share suggests a set chosen from earlier hits. This is one part of the list.
Potency means the concentration at half of the fitted maximal effect.

This test can be described thus: qHTS of Nrf2 Activators: Hit Validation in Primary Assay. Further: nearly all actives have a fitted effect of over 70% in size. On activation: 0% is about no effect. To be noted: Nrf2/ARE reporter cell assay; Potency: activation; series mostly up to 46.1 µM; activation: at the top concentration. Put shortly: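 Luminescence from Steady-Glo lysis reagent, read after 30 min, reported ARE-luciferase activity in AREc32_fluc stable cells. Compounds were tested at several concentrations, incubated 24 h at 37 °C with 5% CO2 following overnight seeding.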
`Fc1ccc(-c2nc3c4ccccc4ccn3c2Cc2ccccc2C(F)(F)F)cc1`: the Potency was 7.31 µM (active).
On to `CSc1nc(N)nc(SCC(=O)c2ccccc2)c1C#N`, for which the Potency was 7.31 µM (active).
On to `O=[N+]([O-])c1ccc(/C=C/c2ccc3cccc([N+](=O)[O-])c3n2)cc1`, for which the Potency is 0.731 µM (active).
In the case of `Cc1ccc(S(=O)(=O)c2nc(S(C)(=O)=O)sc2N2CC(C)OC(C)C2)cc1` (stereo unspecified), the Potency was 18.4 µM (active).
The same measure, in the same setting: then `O=C(Nc1cnc2ccccc2c1)c1ccco1`, with 2.91 µM (active); and `COC(=O)c1cc(S(=O)(=O)C(C)C)c(S(C)=O)s1` (stereo unspecified), with 20.6 µM (active); and `CC(=O)Nc1cc2oc3ccccc3c2cc1[N+](=O)[O-]`, with 2.59 µM (active).
On to `CCn1c(=O)c([N+](=O)[O-])c(NCc2ccco2)c2ccccc21`, for which the Potency was 5.8 µM (active).
Consider `c1ccc(-c2noc(-c3cccnc3)n2)cc1`, for which the Potency was 2.59 µM (active).
On to `COc1nc2ccc(C)cc2cc1-c1noc(-c2ccccc2)n1`, for which the Potency was 2.59 µM (active).
In the case of `Cc1ccc(S(=O)(=O)c2nc(S(C)(=O)=O)sc2N2CCC(O)CC2)cc1`, the Potency was 9.2 µM (active).
On to `O=[N+]([O-])c1cccc2ccc(/C=C/c3ccc(F)cc3)nc12`, for which the Potency was 1.84 µM (active).
Still for that read-out and setting: then `O=c1oc2ccccc2cc1-c1csc(Nc2ccc(O)cc2)n1`, with 4.61 µM (active).
Still for that read-out and setting: then `Cc1ccc([N+](=O)[O-])cc1NC(=S)NC(=O)c1ccco1`, with 4.11 µM (active); and `O=C(CSc1cccc[n+]1[O-])Nc1cc([N+](=O)[O-])ccc1Cl`, with 20.6 µM (active).
Turning to `O=C(CCS(=O)(=O)c1ccccc1)Nc1nc(-c2ccccn2)cs1`, the Potency is 18.4 µM (active).
As to `COc1ccc(OC)c(/C=C(\C#N)c2nc(-c3ccc(F)cc3)cs2)c1`, the Potency is 2.59 µM (active).
Still for that read-out and setting: then `Cc1ccc(OCC(=O)Nc2cccc3ccccc23)c([N+](=O)[O-])n1`, with 11.6 µM (active).
Take `O=C(Nc1ccccc1)c1nc[nH]c1C(=O)Nc1ccccc1F`: the “activation” value is 17.5% (inactive).
On to `O=c1oc2ccccc2cc1-c1nc2c(s1)CCc1ccccc1-2`, for which the Potency is 3.26 µM (active).
Turning to `NS(=O)(=O)c1ccc(NC(=O)c2cc(-c3cccs3)nc3ccccc23)cc1`, the “activation” value was 14.1% (inactive).
Consider `Cc1ccc(S(=O)(=O)c2cc3ccccc3oc2=O)cc1`, for which the Potency was 8.2 µM (active).
For `Cc1ccc2cccc(NC(=S)NC(=O)c3ccccc3)c2n1`, the Potency was 4.61 µM (active).
Consider `CC(C)C(=O)Nc1nnc(-c2ccco2)s1`, for which the Potency was 5.8 µM (active).
On to `COCCN(C(=O)COC(=O)/C=C/c1ccccc1Cl)c1c(N)n(Cc2ccccc2)c(=O)[nH]c1=O`, for which the Potency is 11.6 µM (active).
Consider `c1ccc(C2=Nn3c(nnc3-c3ccco3)SC2)cc1`, for which the Potency is 1.84 µM (active).
In the case of `CC(C)Nc1ccc(-c2nc(-c3ccco3)no2)cc1[N+](=O)[O-]`, the Potency was 2.31 µM (active).
As to `COc1cccc(C(=O)Nc2cc(Cl)c(O)c(Cl)c2)c1`, the Potency is 5.17 µM (active).
Still for that read-out and setting: the figure for `COc1ncccc1-c1cc2nc(NCCNC(C)=O)n(C)c(=O)c2s1` is 2.59 µM (active); for `COc1cccc(C(=O)Oc2ccccc2/C=C\C(=O)c2cc3ccccc3o2)c1` it is 3.66 µM (active); for `COC(=O)c1sc(NC(=O)c2ccco2)nc1C` it is 10.3 µM (active).
Turning to `COC(=O)c1sccc1NC(=O)c1csc(C)c1`, the Potency was 4.61 µM (active).
With `C#CCSc1nc(-c2cccs2)ccc1C#N`, the Potency is 4.61 µM (active).
On the same count and under the same terms, then `CN1C2CCC1/C(=C\c1ccccc1)C(=O)/C2=C\c1ccccc1`, with 2.91 µM (active); and `O=C1/C(=C\c2ccco2)NC(=S)N1c1ccccc1`, with 3.66 µM (active); and `O=C1C2C(C(=O)N1/N=C/c1ccc([N+](=O)[O-])o1)C1C=CC2C12CC2` (stereo unspecified), with 18.4 µM (active).
Same read-out and setting: then `COC(=O)c1ccccc1NC(=O)c1cc(-c2ccco2)on1`, with 3.26 µM (active); and `O=Cc1c(Sc2ccccn2)nc2ccccn2c1=O`, with 20.6 µM (active); and `O=C(Cn1cnc2ccccc21)N/N=C/C(Br)=C/c1ccccc1`, with 20.6 µM (active).
On the same count and under the same terms, then `CCOc1cc2ccccc2cc1C(=O)Nc1ccccn1`, with 3.66 µM (active).
`Cc1cc(N2CCOCC2)n2nc(-c3cccc(F)c3)cc2n1`: the Potency was 1.46 µM (active).
In the case of `O=c1[nH]ncc(N/N=C\c2cccs2)c1Cl`, the Potency is 20.6 µM (active).
As to `CCn1nc(C)c(Br)c1-c1nc(-c2cccc(C)c2)no1`, the Potency was 8.2 µM (active).
Same read-out and setting: the figure for `Cc1nnc2n1N=CC=C(c1ccccc1)S2` is 3.66 µM (active); for `COc1c(C(=O)Nc2nnc(C3CC3)s2)csc1Cl` it is 8.2 µM (active).
As to `CC(/C=N/Nc1nnc2c(n1)[nH]c1ccccc12)=C\c1ccco1`, the Potency is 10.3 µM (active).
Still for that read-out and setting: the figure for `COc1ccc2oc3cc(Cl)ccc3c(=O)c2c1` is 9.2 µM (active); for `NC(=O)c1c(NC(=O)c2ccc([N+](=O)[O-])o2)sc2c1CCCC2` it is 2.91 µM (active).
Same read-out and setting: then `Cc1cc(Br)cn2c(Cc3ccccc3)c(-c3ccco3)nc12`, with 16.4 µM (active).
Take `CC(C)N1C/C(=C/c2cccnc2)C(=O)/C(=C/c2cccnc2)C1`: the Potency is 3.66 µM (active).
With `Cc1ccc(N=C2NC(=O)S/C2=C\c2ccco2)cc1`, the Potency is 7.31 µM (active).
In the case of `O=C(CSc1ncnc2c1oc1ccccc12)NCc1ccco1`, the Potency is 13 µM (active).
With `O=C(NC(=S)Nc1cnc2ccccc2c1)c1ccccc1`, the Potency is 2.59 µM (active).
Still for that read-out and setting: the figure for `O=C(N/N=C/C=C/c1ccco1)c1cnccn1` is 9.2 µM (active); for `Brc1ccccc1/C=N/Nc1ccccn1` it is 6.51 µM (active); for `COC(=O)c1ccc2nc(-c3cccc(Cl)c3)c(Cc3ccccc3OC)n2c1` it is 2.91 µM (active).
Still for that read-out and setting: then `O=C(CSc1nnc(-c2ccco2)c(-c2ccco2)n1)c1ccccc1`, with 5.17 µM (active).
Take `Clc1ccc(C=Cc2ccccn2)cc1`: the Potency is 5.17 µM (active).
In the case of `O=[N+]([O-])c1ccccc1S(=O)c1ccccc1[N+](=O)[O-]`, the Potency is 16.4 µM (active).
Regarding `CCOC(=O)c1ccccc1N/C=C/C(=O)c1cccs1`, the Potency was 2.31 µM (active).
On the same count and under the same terms, then `Cc1nc(NC(=O)c2ccc(Br)o2)ccc1Br`, with 9.2 µM (active); and `COc1ccc(OC)c(C(=O)Nc2c(O)ccc3ccccc23)c1`, with 5.8 µM (active); and `Cc1ccccc1C(=O)Nc1nc2c(C)csc2c(=O)s1`, with 2.91 µM (active).
Same read-out and setting: then `CC(=O)c1sc2nc(-c3cccs3)cc(C(F)(F)F)c2c1N`, with 2.59 µM (active); and `Cc1nn2c(-c3ccccc3)nnc2c2ccccc12`, with 4.11 µM (active).
On the same count and under the same terms, the figure for `O=C(NC(=S)Nc1ccccc1O)c1ccccc1Cl` is 2.31 µM (active).
In the case of `c1coc(CNc2ncnc3c2oc2ccccc23)c1`, the Potency was 3.66 µM (active).
Regarding `O=[N+]([O-])c1ccc(Cl)c(/C=N/n2c(-c3ccncc3)n[nH]c2=S)c1`, the Potency is 11.6 µM (active).
Still for that read-out and setting: the figure for `OCCC#Cc1c(-c2ccsc2)sc2ccccc12` is 2.31 µM (active).
On to `O=C(Oc1ccccc1/C=C\C(=O)c1cc2ccccc2o1)c1ccccc1`, for which the Potency was 4.61 µM (active).
Take `Cc1ccc2nsnc2c1NC(=S)NC(=O)c1ccco1`: the Potency is 4.61 µM (active).
For `O=[N+]([O-])c1ccccc1C=CC=NN=Cc1ccccc1O`, the Potency was 3.26 µM (active).
Same read-out and setting: then `O=C(/C=C/c1ccccc1Cl)Nn1cnc2ccccc2c1=O`, with 2.91 µM (active); and `c1ccc(CNc2nc(NCc3ccco3)nc(N3CCOCC3)n2)cc1`, with 5.17 µM (active); and `COC(=O)c1sccc1NC(=O)c1ccc(OC)c(OC)c1`, with 4.61 µM (active).
`O=C(N/N=C/C(Br)=C/c1ccccc1)c1ccc([N+](=O)[O-])cc1`: the Potency is 18.4 µM (active).
Turning to `O=C(/C=C/c1ccccc1)Nc1nc(-c2cccs2)ns1`, the Potency is 2.59 µM (active).
On the same count and under the same terms, the figure for `CCn1c(=N)n(CC(=O)c2cccc([N+](=O)[O-])c2)c2ccccc21` is 2.31 µM (active); for `CC(=NNc1ccc2ccccc2n1)c1ccccc1O` it is 3.66 µM (active); for `COC(=O)/C=C1/S/C(=N/N=C/c2ccco2)NC1=O` it is 0.82 µM (active).
On to `O=[N+]([O-])c1ccc(SCc2ccco2)cc1N1CCOCC1`, for which the Potency is 2.31 µM (active).
The same measure, in the same setting: then `NC(=O)c1c(NC(=O)c2ccco2)sc2c1CCC2`, with 2.59 µM (active).
Same read-out and setting: then `Cc1c(C(=O)NCc2ccco2)oc2c(Cl)cccc12`, with 1.46 µM (active); and `Clc1cc(-c2ccccc2)nc(-c2ccccc2)n1`, with 5.8 µM (active).
Take `O=c1c(-c2ccco2)[n+]([O-])c2ccccc2n1OCc1c(F)cccc1F`: the Potency is 0.58 µM (active).
Consider `Cc1ccc(Cc2c(-c3ccco3)nc3c4ccccc4ccn23)cc1`, for which the Potency was 8.2 µM (active).
With `COC(=O)c1sccc1NC(=O)c1ccccc1F`, the Potency is 18.4 µM (active).
As to `C/C(=N\Nc1ccc2nncn2n1)c1ccc(Cl)s1`, the Potency is 3.66 µM (active).
As for `Cc1[nH]c2ccccc2c1N=Nc1ccccc1F`, the Potency was 4.11 µM (active).
`CCN(CC)CCNC(=O)C(Cl)=C1C(Cl)=C(Cl)C(Cl)=C1Cl`: the Potency is 3.66 µM (active).
Still for that read-out and setting: the figure for `CC1CCN(CC2C(=O)O[C@@H]3C[C@@]4(C)CCC[C@H](C)C4=C[C@H]23)CC(C)(C)C1` (stereo partly specified) is 5.8 µM (active).
For `Cc1csc2c(=O)sc(NC(=O)c3cccs3)nc12`, the Potency was 4.11 µM (active).
Same read-out and setting: the figure for `O=c1[nH]n(Cc2ccccc2)c(=O)c2ccccc12` is 4.11 µM (active); for `Cc1nnc(NC(=O)/C=C/c2ccco2)s1` it is 8.2 µM (active).
The same measure, in the same setting: then `NC(=O)c1nc(Nc2ccccc2)sc1NC(=O)c1c(F)cccc1F`, with 2.59 µM (active).
The same measure, in the same setting: then `c1ccc(-c2nc3c4ccccc4ccn3c2Cc2ccsc2)cc1`, with 5.8 µM (active).
`NC(=O)c1nc(Nc2ccccc2)sc1NC(=O)c1ccccc1Br`: the Potency was 2.31 µM (active).
Same read-out and setting: then `FC(F)(F)c1cc(-c2cccs2)nc2cc(-c3cccs3)nn12`, with 2.91 µM (active); and `CC1CCCCC1NC(=O)COC(=O)c1c2c(nc3ccccc13)/C(=C/c1ccco1)CC2` (stereo unspecified), with 8.2 µM (active).
On the same count and under the same terms, the figure for `CN1CCN(c2sc(S(C)(=O)=O)nc2S(=O)(=O)c2ccc(Cl)cc2)CC1` is 8.2 µM (active); for `COc1ccc(Br)cc1/C=N/Nc1ccccn1` it is 2.59 µM (active).
